Inconclusive results are not listed. Calls of active or inactive are those of the source. Calls follow the shape of the dose curve; as a rule, active = well fitted curve in the direction sought with a large enough effect; inconclusive = small, poorly fitted or top-dose-only effect, or another doubt; inactive = no such curve, though single readings can be large; an effect the other way counts as inactive or inconclusive.

Experiment [1] can be described thus: qHTS of pediatric cancer cell lines to identify multiple opportunities for drug repurposing: Primary screen for BT-37 cells (AID 1347094). Also: series mostly up to about 57 µM. The gist of the method:
(§1)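 CRCs from 8- or 11-point titrations (lowest final 0.59 nM NPC, 0.78 nM MIPE). Cell viability: CellTiter-Glo after 48 h incubation, 15 min room-temperature development, luminescence imaging.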

The nature of experiment [2]: qHTS of pediatric cancer cell lines to identify multiple opportunities for drug repurposing: Primary screen for NB-EBc1 cells (AID 1347095). Also: potency is read from the fitted curve at half-maximal effect. The gist of the method:
as §1

A short description of experiment [3]: qHTS of pediatric cancer cell lines to identify multiple opportunities for drug repurposing: Primary screen for U-2 OS cells (AID 1347096). Also: nearly all actives have a fitted effect of over 50% in size. The gist of the method: (§2)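 Cells (500-1,000/well) rested 5 h, then received compounds for 48 h; metabolically active cells were measured by CellTiter-Glo luminescence. Final concentrations spanned up to 46 µM (MIPE, 11-point) or 0.59 nM-46 µM (NPC, 8-point) in primary screens, 11-point in follow-ups.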

Experiment [4] is described as follows: qHTS of pediatric cancer cell lines to identify multiple opportunities for drug repurposing: Primary screen for Saos-2 cells (AID 1347097). Also: nearly all actives have a fitted effect of over 40% in size. Also: potency is read from the fitted curve at half-maximal effect. The gist of the method:
as §1

The nature of experiment [5]: qHTS of pediatric cancer cell lines to identify multiple opportunities for drug repurposing: Primary screen for SK-N-SH cells (AID 1347098). Also: nearly all actives have a fitted effect of over 65% in size. Also: potency is read from the fitted curve at half-maximal effect. The gist of the method:
as §2

Experiment [6] can be described thus: qHTS of pediatric cancer cell lines to identify multiple opportunities for drug repurposing: Primary screen for NB1643 cells (AID 1347099). Also: nearly all actives have a fitted effect of over 50% in size. Also: potency is read from the fitted curve at half-maximal effect. An outline of the steps: as §1
Experiment [7] in a line: qHTS of pediatric cancer cell lines to identify multiple opportunities for drug repurposing: Primary screen for LAN-5 cells (AID 1347100). Also: potency is read from the fitted curve at half-maximal effect. An outline of the steps:
as §2

The nature of experiment [8]: qHTS of pediatric cancer cell lines to identify multiple opportunities for drug repurposing: Primary screen for BT-12 cells (AID 1347101). Also: nearly all actives have a fitted effect of over 25% in size. Also: potency is read from the fitted curve at half-maximal effect. The gist of the method:
as §2

Experiment [9] is described as follows: qHTS of pediatric cancer cell lines to identify multiple opportunities for drug repurposing: Primary screen for Rh18 cells (AID 1347102). Also: nearly all actives have a fitted effect of over 65% in size. Also: potency is read from the fitted curve at half-maximal effect. An outline of the steps: as §2
Experiment [10] in a line: qHTS of pediatric cancer cell lines to identify multiple opportunities for drug repurposing: Primary screen for OHS-50 cells (AID 1347103). Also: nearly all actives have a fitted effect of over 40% in size. Also: potency is read from the fitted curve at half-maximal effect. An outline of the steps:
as §2

Experiment [11] in a line: qHTS of pediatric cancer cell lines to identify multiple opportunities for drug repurposing: Primary screen for MG 63 (6-TG R) cells (AID 1347105). Also: nearly all actives have a fitted effect of over 50% in size. Also: potency is read from the fitted curve at half-maximal effect. The gist of the method:
as §1

The nature of experiment [12]: qHTS of pediatric cancer cell lines to identify multiple opportunities for drug repurposing: Primary screen for control Hh wild type fibroblast cells (AID 1347106).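 Also: series mostly up to about 46 µM; a drop in luminescence marks cytotoxicity and a rise apparent proliferation; nearly all actives have a fitted effect of over 55% in size.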 The gist of the method:
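Viability after 48 h compound treatment at 37C, 500-1,000 cells/well, read as ATP luminescence with CellTiter-Glo. Primary screens used 11-point (MIPE, 0.78 nM-46 µM) or 8-point (NPC, 0.59 nM-46 µM) final concentrations; follow-up screens used 11-point dilutions.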

Experiment [13] is described as follows: qHTS of pediatric cancer cell lines to identify multiple opportunities for drug repurposing: Primary screen for Rh30 cells (AID 1347107). Also: series mostly up to about 46 µM; nearly all actives have a fitted effect of over 75% in size. The gist of the method: as §2
A short description of experiment [14]: qHTS of pediatric cancer cell lines to identify multiple opportunities for drug repurposing: Primary screen for Rh41 cells (AID 1347108). Also: nearly all actives have a fitted effect of over 70% in size. Also: potency is read from the fitted curve at half-maximal effect. An outline of the steps:
as §1

The nature of experiment [15]: qHTS of pediatric cancer cell lines to identify multiple opportunities for drug repurposing: Primary screen for RD cells (AID 1347104). Also: nearly all actives have a fitted effect of over 55% in size. Also: potency is read from the fitted curve at half-maximal effect. The gist of the method: as §1
Experiment [16] is described as follows: qHTS of pediatric cancer cell lines to identify multiple opportunities for drug repurposing: Primary screen for SK-N-MC cells (AID 1347093). Also: potency is read from the fitted curve at half-maximal effect. An outline of the steps:
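Metabolically active cells were quantified by ATP-dependent luminescence (CellTiter-Glo, 15 min at room temperature) following 48 h treatment. Cells had been plated at 500-1,000 per well and settled for 5 h beforehand.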

Experiment [17] in a line: qHTS of pediatric cancer cell lines to identify multiple opportunities for drug repurposing: Confirmatory screen for NB1643 cells (AID 1347109). Also: nearly all actives have a fitted effect of over 45% in size. An outline of the steps: as §2
Experiment [18] can be described thus: qHTS of pediatric cancer cell lines to identify multiple opportunities for drug repurposing: Confirmatory screen for BT-12 cells (AID 1347112). Also: nearly all actives have a fitted effect of over 55% in size. The gist of the method: as §2

Regarding `N=c1nc(N2CCCCC2)cc(N)n1O`, the Potency entry in [1], in [2], in [3], in [4], in [5] and in experiment [6] was “inactive” throughout. In addition, the Potency entry in [7], in experiment [8], in [9], in experiment [10], in experiment [11] and in experiment [12] was “inactive” in each case. For the same compound, the Potency entry in experiment [13] and in experiment [14] was “inactive” throughout.
`Cc1n[nH]c(C)c1Cc1sc2c(c1C(=O)N1C[C@H](O)CO1)c(=O)n(C)c(=O)n2CC(C)C`: the Potency entry in experiment [1], in experiment [2], in experiment [3], in [5], in experiment [8] and in experiment [9] was “inactive” in each case. In addition, the Potency result in experiment [10], in experiment [15], in experiment [11], in [12] and in experiment [13] was “inactive” in each case. Further, the Potency in experiment [6] was 1.05 µM (active).
Take `Nc1ncnc2nc(-c3ccc(N4CCOCC4)nc3)cc(-c3cccc(Br)c3)c12`: the Potency result in [2], in experiment [4], in experiment [11] and in [12] was “inactive” throughout.
Take `COc1cc(Oc2ccnc3cc(OC)c(OC)cc23)ccc1NC(=O)NC(C)c1nccs1` (configuration not stated): the Potency entry in [1], in experiment [3], in [6], in experiment [9], in experiment [15] and in [12] was “inactive” throughout.
As for `COc1ccc(-c2c(-c3ccc(O)cc3O)n[nH]c2C)cc1`, the Potency was 38.2 µM (active) in experiment [2] and 44.4 µM (active) in experiment [10]. Moreover, the Potency result in experiment [3], in experiment [9], in [15], in experiment [11] and in experiment [12] was “inactive” throughout.
As for `COc1ccc(COc2cc3oc(=O)c4cc(C(C)O)ccc4c3cc2OC)cc1` (configuration not stated), the Potency in experiment [2] is 10.5 µM (active); in experiment [4] it was 14.8 µM (active); in [11], 18.7 µM (active); in experiment [14], 18.7 µM (active). Further, the Potency result in experiment [3], in experiment [6] and in experiment [7] was “inactive” each time.
For the compound `CCOc1cc(C(=O)Nc2ccc(Cl)c(-c3nc4ccccc4[nH]3)c2)cc(OCC)c1OCC`, the Potency entry in [2], in experiment [8], in [9], in experiment [10] and in experiment [11] was “inactive” throughout. The Potency in experiment [5] was 5.41 µM (active); in [6], 11.8 µM (active); in experiment [15] it was 2.96 µM (active).
Regarding `NNCCc1ccccc1`, the Potency result in experiment [1], in [2], in experiment [4], in experiment [9], in experiment [10] and in [15] was “inactive” throughout. The Potency result in experiment [11], in [12], in experiment [13] and in [14] was “inactive” throughout.
As to `CN[C@@H](C)C(=O)N[C@H]1CCCC[C@H]2CC[C@@H](C(=O)N[C@@H](c3ccccc3)c3cn(CCCCc4ccc(CCCCn5cc([C@@H](NC(=O)[C@@H]6CC[C@@H]7CCCC[C@H](NC(=O)[C@H](C)NC)C(=O)N76)c6ccccc6)nn5)cc4)nn3)N2C1=O`, the Potency in experiment [16] is 6.62 µM (active); in experiment [8], 27.3 µM (active); in [9] it was 14.8 µM (active). Further, the Potency entry in [3], in experiment [6], in experiment [11] and in experiment [12] was “inactive” in each case.
On to `c1ccc(-c2nn3c(c2-c2ccnc4cc(OCCN5CCOCC5)ccc24)CCC3)nc1`, for which the Potency result in experiment [16], in [3], in experiment [5], in [8], in experiment [9] and in experiment [15] was “inactive” throughout. Also, the Potency entry in experiment [11], in [12], in experiment [13] and in experiment [14] was “inactive” throughout.
For `CCc1cc(Nc2nccc(-c3c(-c4ccc(OC)c(C(=O)Nc5c(F)cccc5F)c4)nc4ccccn34)n2)c(OC)cc1N1CCC(N2CCN(S(C)(=O)=O)CC2)CC1`, the Potency entry in experiment [3], in experiment [6] and in [9] was “inactive” each time. The Potency is 18.7 µM (active) in experiment [4], 21.5 µM (active) in experiment [5] and 18.7 µM (active) in experiment [11].
Take `NC[C@H](O)c1ccc(O)c(O)c1`: the Potency entry in [1], in experiment [2], in experiment [3], in [4], in experiment [5] and in [6] was “inactive” in each case. The Potency entry in [7], in [8], in experiment [9], in [10], in [15] and in [11] was “inactive” throughout. In addition, the Potency result in experiment [12], in [13] and in experiment [14] was “inactive” throughout.
Take `CC1(C)CNc2cc(NC(=O)c3cccnc3NCc3ccncc3)ccc21`: the Potency was 9.35 µM (active) in [2] and 20.9 µM (active) in [7]. Further, the Potency result in experiment [3], in experiment [15], in experiment [12] and in experiment [13] was “inactive” throughout.
As for `NC(N)=NC(=O)c1nc(Cl)c(N)nc1N`, the Potency result in [1], in [2], in experiment [3], in experiment [4], in [7] and in experiment [8] was “inactive” each time. Further, the Potency entry in [9], in experiment [10], in experiment [15], in experiment [11], in experiment [12] and in experiment [13] was “inactive” throughout. For the same compound, the Potency result in experiment [14], in experiment [17] and in experiment [18] was “inactive” throughout.
Turning to `N#Cc1ccc(C(c2ccc(C#N)cc2)n2cncn2)cc1`, the Potency result in [2], in experiment [3], in [7], in experiment [9] and in experiment [12] was “inactive” throughout.
